# Test results published in article PMC7862700, “An all-to-all approach to the identification of sequence-specific readers for epigenetic DNA modifications on cytosine”.
# Tests used:
# Experiment in all cases: DAPPL (digital affinity profiling via proximity ligation, sequencing); 10 mM Tris-HCl pH 7.5, 50 mM NaCl, 1 mM DTT, 4% glycerol, room temperature, 30 min; GST-TFs on glutathione beads, 16-mer random dsDNA library, 0.1% formaldehyde crosslink after washing; high values mean tight binding
# FLI1 = molecular target: T1, FLI1 (Homo sapiens, UniProt Q01543 1-452); settings: protein: recombinant; tags: N-terminal GST; dsDNA, one strand shown
# T1 sequence: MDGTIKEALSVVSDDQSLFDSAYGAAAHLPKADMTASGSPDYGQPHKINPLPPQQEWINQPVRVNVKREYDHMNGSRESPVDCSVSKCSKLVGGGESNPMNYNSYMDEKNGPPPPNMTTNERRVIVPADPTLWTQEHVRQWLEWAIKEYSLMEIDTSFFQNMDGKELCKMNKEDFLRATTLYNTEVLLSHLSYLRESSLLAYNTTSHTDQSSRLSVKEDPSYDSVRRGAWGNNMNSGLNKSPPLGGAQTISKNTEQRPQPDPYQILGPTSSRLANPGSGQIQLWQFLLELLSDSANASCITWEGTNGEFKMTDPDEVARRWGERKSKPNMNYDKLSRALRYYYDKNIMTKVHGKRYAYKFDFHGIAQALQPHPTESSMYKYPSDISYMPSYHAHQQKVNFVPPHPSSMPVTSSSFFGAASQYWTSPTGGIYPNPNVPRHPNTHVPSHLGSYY
# In short: (§1)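 Binding signal is given per hexamer as its read frequency for a factor divided by its frequency in the tag-only sample. GST-fused human transcription factors were expressed in yeast, captured on glutathione beads, barcoded with DNA and pooled with that sample, then incubated with 200 nmole of a 16-mer random double-stranded DNA library in Tris/NaCl/DTT/glycerol buffer for 30 min at room temperature. The pools were then washed, crosslinked, proximity-ligated, amplified by PCR and sequenced on an Illumina NextSeq500.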
# ELK1 = molecular target: T2, ELK1 (Homo sapiens, UniProt P19419 1-428); settings: protein: recombinant; tags: N-terminal GST; dsDNA, one strand shown
# T2 sequence: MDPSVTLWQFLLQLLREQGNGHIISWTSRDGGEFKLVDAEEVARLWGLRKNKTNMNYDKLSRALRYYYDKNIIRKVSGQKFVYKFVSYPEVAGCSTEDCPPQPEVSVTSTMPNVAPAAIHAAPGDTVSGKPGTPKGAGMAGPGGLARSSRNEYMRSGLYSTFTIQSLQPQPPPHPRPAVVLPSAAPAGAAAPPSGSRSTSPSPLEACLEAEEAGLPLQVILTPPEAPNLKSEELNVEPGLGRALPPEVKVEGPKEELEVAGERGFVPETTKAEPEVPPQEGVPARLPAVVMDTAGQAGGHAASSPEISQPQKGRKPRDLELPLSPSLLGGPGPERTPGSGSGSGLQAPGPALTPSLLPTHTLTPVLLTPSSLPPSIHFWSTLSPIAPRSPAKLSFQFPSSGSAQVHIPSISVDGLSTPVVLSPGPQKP
# In short: as §1
# GABPA = molecular target: T3, GABPA (Homo sapiens, UniProt Q06546 1-454); settings: protein: recombinant; tags: N-terminal GST; dsDNA, one strand shown
# T3 sequence: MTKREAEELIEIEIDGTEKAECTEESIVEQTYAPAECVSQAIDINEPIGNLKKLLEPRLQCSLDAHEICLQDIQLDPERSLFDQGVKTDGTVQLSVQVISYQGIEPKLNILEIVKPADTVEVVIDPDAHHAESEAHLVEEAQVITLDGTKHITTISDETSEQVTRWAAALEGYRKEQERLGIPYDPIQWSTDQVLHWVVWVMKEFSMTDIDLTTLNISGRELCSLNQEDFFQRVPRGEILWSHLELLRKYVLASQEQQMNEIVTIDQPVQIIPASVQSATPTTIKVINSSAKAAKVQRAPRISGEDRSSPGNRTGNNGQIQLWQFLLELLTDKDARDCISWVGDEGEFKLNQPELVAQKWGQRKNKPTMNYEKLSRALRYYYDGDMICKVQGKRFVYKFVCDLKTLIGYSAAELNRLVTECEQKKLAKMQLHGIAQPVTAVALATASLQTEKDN
# In short: as §1
# ERG = molecular target: T4, ERG (Homo sapiens, UniProt P11308 1-479); settings: protein: recombinant; tags: N-terminal GST; dsDNA, one strand shown
# T4 sequence: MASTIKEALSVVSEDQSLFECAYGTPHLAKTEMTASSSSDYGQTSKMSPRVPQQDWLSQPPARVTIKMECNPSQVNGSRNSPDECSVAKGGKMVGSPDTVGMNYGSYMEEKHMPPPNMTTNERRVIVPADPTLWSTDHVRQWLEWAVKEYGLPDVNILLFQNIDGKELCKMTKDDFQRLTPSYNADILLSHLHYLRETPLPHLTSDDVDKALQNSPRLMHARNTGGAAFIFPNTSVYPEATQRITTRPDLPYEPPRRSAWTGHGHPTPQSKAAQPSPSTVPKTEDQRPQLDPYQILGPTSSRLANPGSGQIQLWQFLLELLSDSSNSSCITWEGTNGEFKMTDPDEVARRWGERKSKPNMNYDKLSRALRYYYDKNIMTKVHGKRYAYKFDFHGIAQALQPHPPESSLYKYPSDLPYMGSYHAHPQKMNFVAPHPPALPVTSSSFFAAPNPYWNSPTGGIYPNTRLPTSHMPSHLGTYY
# In short: as §1
# ELF1 = ELF1 (Homo sapiens, UniProt P32519 1-619); settings: protein: recombinant; tags: N-terminal GST; dsDNA, one strand shown
# Chain of ELF1 (P32519 whole entry): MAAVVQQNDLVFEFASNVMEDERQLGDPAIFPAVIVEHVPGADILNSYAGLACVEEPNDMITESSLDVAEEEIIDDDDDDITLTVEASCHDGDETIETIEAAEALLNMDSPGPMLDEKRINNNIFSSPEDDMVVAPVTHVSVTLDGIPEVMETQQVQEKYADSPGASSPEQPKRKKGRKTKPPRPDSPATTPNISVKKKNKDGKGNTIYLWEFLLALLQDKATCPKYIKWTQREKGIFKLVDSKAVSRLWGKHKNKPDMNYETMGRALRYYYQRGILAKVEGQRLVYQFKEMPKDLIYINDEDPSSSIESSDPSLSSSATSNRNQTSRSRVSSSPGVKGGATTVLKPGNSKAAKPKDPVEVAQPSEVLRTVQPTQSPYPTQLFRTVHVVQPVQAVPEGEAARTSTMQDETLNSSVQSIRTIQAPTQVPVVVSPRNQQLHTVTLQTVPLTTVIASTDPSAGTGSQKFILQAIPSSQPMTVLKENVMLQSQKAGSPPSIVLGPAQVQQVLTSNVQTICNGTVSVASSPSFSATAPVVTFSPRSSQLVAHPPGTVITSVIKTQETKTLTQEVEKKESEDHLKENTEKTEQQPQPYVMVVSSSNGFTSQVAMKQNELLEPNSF
# In short: as §1
# EHF = molecular target: T5, EHF (Homo sapiens, UniProt Q9NZC4 1-300); settings: protein: recombinant; tags: N-terminal GST; dsDNA, one strand shown
# T5 sequence: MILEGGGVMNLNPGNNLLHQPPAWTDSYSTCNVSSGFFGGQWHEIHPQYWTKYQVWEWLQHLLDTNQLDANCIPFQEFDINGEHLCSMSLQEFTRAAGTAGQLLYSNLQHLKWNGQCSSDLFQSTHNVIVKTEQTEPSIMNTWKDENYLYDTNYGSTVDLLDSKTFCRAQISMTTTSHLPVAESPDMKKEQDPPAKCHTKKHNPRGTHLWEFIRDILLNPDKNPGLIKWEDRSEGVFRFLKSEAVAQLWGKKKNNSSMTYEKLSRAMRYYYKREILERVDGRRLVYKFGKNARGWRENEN
# In short: as §1
# SPI1 = SPI1 (Homo sapiens, UniProt P17947 1-270); settings: protein: recombinant; tags: N-terminal GST; dsDNA, one strand shown
# In short: as §1
# SPIB = SPIB (Homo sapiens, UniProt Q01892 1-262); settings: protein: recombinant; tags: N-terminal GST; dsDNA, one strand shown
# Chain of SPIB (Q01892 whole entry): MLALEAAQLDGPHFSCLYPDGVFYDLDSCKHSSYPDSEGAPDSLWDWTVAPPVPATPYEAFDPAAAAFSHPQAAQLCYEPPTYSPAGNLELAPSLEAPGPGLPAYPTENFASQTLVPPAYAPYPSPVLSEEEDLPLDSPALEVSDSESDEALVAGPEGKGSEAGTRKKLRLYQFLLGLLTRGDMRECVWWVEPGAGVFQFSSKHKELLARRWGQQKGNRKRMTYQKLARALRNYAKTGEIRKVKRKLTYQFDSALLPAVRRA
# In short: as §1
# ELK3 = molecular target: T6, ELK3 (Homo sapiens, UniProt P41970 1-407); settings: protein: recombinant; tags: N-terminal GST; dsDNA, one strand shown
# T6 sequence: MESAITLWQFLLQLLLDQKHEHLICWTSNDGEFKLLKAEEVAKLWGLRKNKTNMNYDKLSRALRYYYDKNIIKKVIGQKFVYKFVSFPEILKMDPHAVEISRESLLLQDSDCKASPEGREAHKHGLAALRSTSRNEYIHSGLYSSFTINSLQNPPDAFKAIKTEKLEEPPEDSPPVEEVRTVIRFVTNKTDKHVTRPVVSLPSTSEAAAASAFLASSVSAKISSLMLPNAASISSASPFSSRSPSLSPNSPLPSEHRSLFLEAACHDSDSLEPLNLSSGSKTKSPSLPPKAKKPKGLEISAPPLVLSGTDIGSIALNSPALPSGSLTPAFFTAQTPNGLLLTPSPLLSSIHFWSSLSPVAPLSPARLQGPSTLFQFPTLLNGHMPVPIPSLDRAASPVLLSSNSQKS
# In short: as §1
# FEV = molecular target: T7, FEV (Homo sapiens, UniProt Q99581 1-238); settings: protein: recombinant; tags: N-terminal GST; dsDNA, one strand shown
# T7 sequence: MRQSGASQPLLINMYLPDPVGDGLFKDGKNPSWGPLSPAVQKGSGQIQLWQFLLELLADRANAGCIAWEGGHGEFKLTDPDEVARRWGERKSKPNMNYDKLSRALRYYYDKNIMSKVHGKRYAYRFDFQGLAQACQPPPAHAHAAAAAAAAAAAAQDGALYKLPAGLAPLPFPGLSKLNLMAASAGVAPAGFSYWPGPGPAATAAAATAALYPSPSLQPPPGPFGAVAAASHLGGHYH
# In short: as §1
# ETV5 = ETV5 (Homo sapiens, UniProt P41161 1-510); settings: protein: recombinant; tags: N-terminal GST; dsDNA, one strand shown
# Chain of ETV5 (P41161 whole entry): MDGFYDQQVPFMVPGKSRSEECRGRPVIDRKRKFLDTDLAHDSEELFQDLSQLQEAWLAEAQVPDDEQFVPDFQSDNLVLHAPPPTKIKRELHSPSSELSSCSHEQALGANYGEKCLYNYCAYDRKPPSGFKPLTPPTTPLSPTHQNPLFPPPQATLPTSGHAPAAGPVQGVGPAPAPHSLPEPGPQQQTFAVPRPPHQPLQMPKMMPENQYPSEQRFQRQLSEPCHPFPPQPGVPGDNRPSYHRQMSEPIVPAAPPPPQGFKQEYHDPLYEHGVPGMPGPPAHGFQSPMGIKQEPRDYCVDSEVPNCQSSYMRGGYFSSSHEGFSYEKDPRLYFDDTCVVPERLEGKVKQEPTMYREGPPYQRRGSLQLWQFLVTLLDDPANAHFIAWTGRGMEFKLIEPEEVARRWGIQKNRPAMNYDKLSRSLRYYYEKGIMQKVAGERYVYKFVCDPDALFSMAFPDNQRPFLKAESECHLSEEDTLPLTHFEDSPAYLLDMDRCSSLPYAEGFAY
# In short: as §1
# HSF1 = HSF1 (Homo sapiens, UniProt Q00613 1-529); settings: protein: recombinant; tags: N-terminal GST; chain copies: 3; dsDNA, one strand shown
# Chain of HSF1 (Q00613 whole entry): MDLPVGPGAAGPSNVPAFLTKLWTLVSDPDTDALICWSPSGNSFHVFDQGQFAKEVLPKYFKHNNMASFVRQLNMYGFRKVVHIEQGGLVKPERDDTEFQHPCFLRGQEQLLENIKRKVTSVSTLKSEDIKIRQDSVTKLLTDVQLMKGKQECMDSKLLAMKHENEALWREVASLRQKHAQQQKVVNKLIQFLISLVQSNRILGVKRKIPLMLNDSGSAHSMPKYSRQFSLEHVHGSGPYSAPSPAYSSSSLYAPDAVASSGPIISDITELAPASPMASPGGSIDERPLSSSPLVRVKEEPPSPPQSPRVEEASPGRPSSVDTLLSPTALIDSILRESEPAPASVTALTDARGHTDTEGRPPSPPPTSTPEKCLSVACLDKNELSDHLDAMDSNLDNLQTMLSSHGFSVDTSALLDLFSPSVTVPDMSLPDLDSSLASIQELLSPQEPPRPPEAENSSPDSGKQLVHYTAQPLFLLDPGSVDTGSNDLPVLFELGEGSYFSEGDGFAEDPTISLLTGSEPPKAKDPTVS
# In short: as §1
# SPIC = molecular target: T8, SPIC (Homo sapiens, UniProt Q8N5J4 1-248); settings: protein: recombinant; tags: N-terminal GST; dsDNA, one strand shown
# T8 sequence: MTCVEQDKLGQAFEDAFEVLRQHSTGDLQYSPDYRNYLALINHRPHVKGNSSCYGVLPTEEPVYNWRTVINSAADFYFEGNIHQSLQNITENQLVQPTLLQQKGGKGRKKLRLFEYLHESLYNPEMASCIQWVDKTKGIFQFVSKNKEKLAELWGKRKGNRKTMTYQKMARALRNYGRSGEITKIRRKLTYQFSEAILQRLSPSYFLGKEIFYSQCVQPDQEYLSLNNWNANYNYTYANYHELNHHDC
# In short: as §1
# ELF4 = ELF4 (Homo sapiens, UniProt Q99607 1-663); settings: protein: recombinant; tags: N-terminal GST; dsDNA, one strand shown
# Chain of ELF4 (Q99607 whole entry): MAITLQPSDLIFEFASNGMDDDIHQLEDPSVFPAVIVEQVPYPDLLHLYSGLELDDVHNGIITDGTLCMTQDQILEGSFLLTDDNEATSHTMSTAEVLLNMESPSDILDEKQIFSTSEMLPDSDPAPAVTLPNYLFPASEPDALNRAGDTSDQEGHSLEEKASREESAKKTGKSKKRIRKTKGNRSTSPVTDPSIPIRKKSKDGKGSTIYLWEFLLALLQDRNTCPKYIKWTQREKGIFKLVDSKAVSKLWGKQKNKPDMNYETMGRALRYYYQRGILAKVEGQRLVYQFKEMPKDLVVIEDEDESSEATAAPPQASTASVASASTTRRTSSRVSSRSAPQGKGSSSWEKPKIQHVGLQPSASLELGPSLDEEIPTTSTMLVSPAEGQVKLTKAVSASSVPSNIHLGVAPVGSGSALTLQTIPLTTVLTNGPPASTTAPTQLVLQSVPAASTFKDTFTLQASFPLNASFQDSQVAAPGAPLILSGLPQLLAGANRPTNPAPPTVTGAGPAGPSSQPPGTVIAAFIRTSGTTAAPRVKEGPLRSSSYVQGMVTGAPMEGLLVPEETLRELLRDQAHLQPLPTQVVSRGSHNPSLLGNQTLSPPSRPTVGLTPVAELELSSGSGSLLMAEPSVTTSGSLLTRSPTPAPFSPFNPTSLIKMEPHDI
# In short: as §1
# ELK4 = molecular target: T9, ELK4 (Homo sapiens, UniProt P28324-2 1-405); settings: protein: recombinant; tags: N-terminal GST; dsDNA, one strand shown
# T9 sequence: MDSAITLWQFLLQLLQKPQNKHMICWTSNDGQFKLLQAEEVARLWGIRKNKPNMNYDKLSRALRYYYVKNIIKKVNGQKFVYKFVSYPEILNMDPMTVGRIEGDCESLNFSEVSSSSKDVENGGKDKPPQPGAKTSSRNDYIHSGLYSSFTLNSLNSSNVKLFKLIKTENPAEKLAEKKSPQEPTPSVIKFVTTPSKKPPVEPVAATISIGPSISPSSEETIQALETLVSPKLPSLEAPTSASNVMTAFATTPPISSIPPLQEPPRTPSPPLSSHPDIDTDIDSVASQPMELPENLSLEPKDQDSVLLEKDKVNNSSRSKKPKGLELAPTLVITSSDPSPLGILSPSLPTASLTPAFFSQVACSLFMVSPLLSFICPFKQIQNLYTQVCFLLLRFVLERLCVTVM
# In short: as §1
# ETV2 = molecular target: T10, ETV2 (Homo sapiens, UniProt O00321 1-342); settings: protein: recombinant; tags: N-terminal GST; dsDNA, one strand shown
# T10 sequence: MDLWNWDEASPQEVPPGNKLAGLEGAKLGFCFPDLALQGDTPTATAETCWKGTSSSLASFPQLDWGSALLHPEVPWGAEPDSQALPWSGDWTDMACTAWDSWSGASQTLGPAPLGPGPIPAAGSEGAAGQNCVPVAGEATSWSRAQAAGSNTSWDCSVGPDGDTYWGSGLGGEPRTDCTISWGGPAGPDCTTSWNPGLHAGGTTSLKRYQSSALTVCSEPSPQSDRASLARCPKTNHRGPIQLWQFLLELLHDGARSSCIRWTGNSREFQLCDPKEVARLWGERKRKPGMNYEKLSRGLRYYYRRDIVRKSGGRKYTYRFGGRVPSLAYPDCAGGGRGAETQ
# In short: as §1
# ELF3 = molecular target: T11, ELF3 (Homo sapiens, UniProt P78545 1-371); settings: protein: recombinant; tags: N-terminal GST; dsDNA, one strand shown
# T11 sequence: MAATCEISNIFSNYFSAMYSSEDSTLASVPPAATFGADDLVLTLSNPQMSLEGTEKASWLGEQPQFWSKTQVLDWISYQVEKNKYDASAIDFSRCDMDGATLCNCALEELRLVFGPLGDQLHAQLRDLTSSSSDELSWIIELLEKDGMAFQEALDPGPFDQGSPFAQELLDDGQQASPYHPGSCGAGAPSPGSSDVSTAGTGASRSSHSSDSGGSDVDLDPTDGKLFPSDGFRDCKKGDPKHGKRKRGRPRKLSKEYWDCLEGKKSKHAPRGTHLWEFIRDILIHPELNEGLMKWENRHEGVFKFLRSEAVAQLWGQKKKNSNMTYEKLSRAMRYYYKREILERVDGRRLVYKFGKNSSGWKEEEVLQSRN
# In short: as §1
# CRX = CRX (Homo sapiens, UniProt O43186 1-299); settings: protein: recombinant; tags: N-terminal GST; dsDNA, one strand shown
# Chain of CRX (O43186 whole entry): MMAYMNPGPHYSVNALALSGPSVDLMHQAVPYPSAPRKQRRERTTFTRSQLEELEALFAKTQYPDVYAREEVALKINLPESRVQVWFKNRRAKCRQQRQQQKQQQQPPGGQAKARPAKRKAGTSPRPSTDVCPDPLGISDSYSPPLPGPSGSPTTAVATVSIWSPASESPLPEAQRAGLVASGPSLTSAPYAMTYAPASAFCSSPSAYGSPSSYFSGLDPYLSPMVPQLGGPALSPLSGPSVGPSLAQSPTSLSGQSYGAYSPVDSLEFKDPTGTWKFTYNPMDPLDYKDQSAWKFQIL
# In short: as §1
# ETV1 = ETV1 (Homo sapiens, UniProt P50549 1-477); settings: protein: recombinant; tags: N-terminal GST; dsDNA, one strand shown
# Chain of ETV1 (P50549 whole entry): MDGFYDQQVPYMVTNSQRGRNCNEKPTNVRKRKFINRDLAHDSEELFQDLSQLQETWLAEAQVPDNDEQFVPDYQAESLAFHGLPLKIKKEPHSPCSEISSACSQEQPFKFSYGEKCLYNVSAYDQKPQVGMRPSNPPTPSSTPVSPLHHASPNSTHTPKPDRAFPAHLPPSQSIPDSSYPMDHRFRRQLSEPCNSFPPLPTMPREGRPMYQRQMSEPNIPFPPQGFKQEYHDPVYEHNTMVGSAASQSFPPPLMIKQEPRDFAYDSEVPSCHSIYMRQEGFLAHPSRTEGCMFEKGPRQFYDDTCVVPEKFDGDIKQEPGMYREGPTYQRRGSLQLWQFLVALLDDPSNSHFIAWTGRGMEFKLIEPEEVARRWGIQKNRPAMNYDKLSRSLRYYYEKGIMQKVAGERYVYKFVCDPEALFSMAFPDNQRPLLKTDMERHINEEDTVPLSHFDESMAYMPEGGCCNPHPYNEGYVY
# In short: as §1
sequence,measurement,setting,value
AAACAA,binding signal,FLI1,"1.24 fold enrichment (6-mer frequency, TF over GST control)"
same,binding signal,ELK1,"1.33 fold enrichment (6-mer frequency, TF over GST control)"
same,binding signal,GABPA,"1.2 fold enrichment (6-mer frequency, TF over GST control)"
same,binding signal,ERG,"1.38 fold enrichment (6-mer frequency, TF over GST control)"
same,binding signal,ELF1,"1.28 fold enrichment (6-mer frequency, TF over GST control)"
same,binding signal,EHF,"1.26 fold enrichment (6-mer frequency, TF over GST control)"
same,binding signal,SPI1,"1.32 fold enrichment (6-mer frequency, TF over GST control)"
same,binding signal,SPIB,"1.21 fold enrichment (6-mer frequency, TF over GST control)"
same,binding signal,ELK3,"1.36 fold enrichment (6-mer frequency, TF over GST control)"
same,binding signal,FEV,"1.28 fold enrichment (6-mer frequency, TF over GST control)"
same,binding signal,ETV5,"1.28 fold enrichment (6-mer frequency, TF over GST control)"
same,binding signal,HSF1,"1.23 fold enrichment (6-mer frequency, TF over GST control)"
same,binding signal,SPIC,"1.33 fold enrichment (6-mer frequency, TF over GST control)"
same,binding signal,ELF4,"1.31 fold enrichment (6-mer frequency, TF over GST control)"
same,binding signal,ELK4,"1.28 fold enrichment (6-mer frequency, TF over GST control)"
same,binding signal,ETV2,"1.31 fold enrichment (6-mer frequency, TF over GST control)"
same,binding signal,ELF3,"1.49 fold enrichment (6-mer frequency, TF over GST control)"
same,binding signal,CRX,"1.06 fold enrichment (6-mer frequency, TF over GST control)"
same,binding signal,ETV1,"1.32 fold enrichment (6-mer frequency, TF over GST control)"
